Most compounds without a hit are left out; they make up all but 2.5% or so of the library.
CRFR2-BP ag: agonists of CRF-BP/CRF-R2 complex, primary screen, cell-based, HEK293, calcium dye fluorescence, uHTS; CRF-binding protein / CRF receptor 2 complex (human); calcium dye fluorescence (FLIPR); percent of saturating CRF peptide response; activation, % at 13.2 µM; hit rate 0.46% among 350,000; AID 588473, 2011;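 active = activation of at least 50%, plus an integration ratio under a set limit after plate pattern correction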;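 also: plate controls were neutral control wells without compound for no effect and CRF at EC100 for full effect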
iPSC survival up: enhancers of single-cell hiPSC survival, primary screen, ATPlite luminescence; 100% = ROCK inhibitor wells, 0% = DMSO; hit rate 0.044% among 360,000; survival enhancement, % at 20 µM; in the data active = survival enhancement above about 18%;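 also: cells exposed to compounds for 16 hours before the ATP read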
TAG inh: inhibitors of triacylglycerol accumulation, primary screen, cell-based, uHTS, fluorescence, H9c2 | H9c2 cells, Nile Red lipid (TAG) fluorescence; cells loaded with 200 µM oleic acid | inhibition, % at 12.5 µM | hit rate 0.66% among 230,000;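 active = pattern-corrected inhibition of lipid staining of at least 50% with the nuclear-stain viability signal not falling by more than 50%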;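 also: 0% = DMSO wells and 100% = triacsin C control wells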
H9c2 protect: cardioprotection against H2O2-induced cell death, primary screen, uHTS, H9c2 cells, ATPLite luminescence; H9c2 cardiomyocytes, H2O2 injury protection, 2 h; protection from H2O2 cell death, % at 20 µM; hit rate 0.63% among 360,000; AID 588492, 2011;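 active = compounds giving at least 50% protection of heart cells from peroxide-induced death in the single-dose screen, raw or plate-pattern-corrected value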;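 also: 0% = DMSO wells with peroxide and 100% = DMSO wells without peroxide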
CRFR2-BP antag: antagonists of CRF-BP/CRF-R2 complex, primary screen, cell-based, HEK293, calcium dye fluorescence, uHTS. CRF-induced calcium fluorescence. inhibition, % at 11.8 µM. hit rate 0.59% among 350,000;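 active = inhibition of the ligand-induced calcium signal above about 50% at the single tested concentration, limit read from the data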
SKN-1 block: suppressors of acrylamide-induced Pgst-4::GFP reporter in worms, primary screen, SKN-1 inhibitor project, whole organism, uHTS, GFP/RFP fluorescence ratio, strain VP596 | C. elegans VP596 Pgst-4::GFP/RFP ratio, 24 h | inhibition, % at 21.8 µM | hit rate 0.49% among 360,000 | AID 624304, 2012;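 active = interference check ratio from 0.5 to 1.5 plus GFP to RFP signal ratio inhibition reaching or exceeding a fixed threshold, cut at about 30% in these data, passing the limit was not always enough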
An asterisk follows results filed as active; . = no result shown.

SMILES	CRFR2-BP ag	iPSC survival up	TAG inh	H9c2 protect	CRFR2-BP antag	SKN-1 block
CC(C)c1ccc(S(=O)(=O)c2nnn3c2nc(N2CCCCC2)c2ccccc23)cc1	0	-1	.	-10	37	12
O=C(Nc1cccc(C(F)(F)F)c1)c1ccc(-n2cncn2)nc1	-3	0	17	-1	11	-4
CCOC(=O)C1CCCN(C(=O)c2ccc(-c3ccccc3)cc2)CC1 (stereo unspecified)	.	0	0	1	.	18
CCOc1ccc(C(c2c(C)[nH][nH]c2=O)c2c(C)[nH][nH]c2=O)cc1OC	1	2	-16	0	1	-19
COc1ccc(NC(=O)CCN2CCCCCC2)cc1	0	-3	-12	-2	80*	-24
O=C(Nc1nc(-c2ccccn2)cs1)c1cccc(S(=O)(=O)N2CCOCC2)c1	2	-4	9	76*	-8	5
COc1cccc(/C=N/Nc2nc(Nc3ccccc3)nc(-n3nc(C)cc3C)n2)c1O	-2	6	128	74*	4	11
COc1cc(-c2cc(C(=O)OCC(=O)NC3CC3)c3ccccc3n2)cc(OC)c1OC	-2	0	-1	64*	8	-9
COc1ccc(-n2nnnc2SCC(=O)c2ccc(O)c(O)c2)cc1	0	-2	2	60*	-10	8
C=CS(=O)(=O)c1c2cc(OC)ccc2nc2ccc(OC)cc12	31	-1	15	-16	-22	20
COc1ccc(S(=O)(=O)N(CCCN2CCCC2=O)Cc2cc3cc(C)c(C)cc3[nH]c2=O)cc1	-2	-2	36	47*	-24	-6
O=c1[nH]c(/C=C/c2cccc3ccccc23)nc2ccccc12	0	2	20	8	-11	6
Cc1ccc(NC(=O)CSCC(=O)Nc2ccccc2C(=O)N2CCCCC2)cc1	-1	0	-9	4	5	46*
N#Cc1ccccc1NC(=O)Nc1cccc(Cl)c1	0	2	-7	0	-11	41*
O=C(Nc1cccc(C(F)(F)F)c1)Nc1ccc2nc([C@@H]3O[C@H](CO)[C@@H](O)[C@H](O)[C@H]3O)[nH]c2c1	.	-2	5	-1	.	15
NC(=O)c1cc(S(=O)(=O)N2CCN(c3ccc([N+](=O)[O-])cc3)CC2)cs1	1	1	.	-3	-5	-5
Brc1ccc(-n2cnc(-c3ccccc3)c2)cc1	0	0	.	-11	-9	40*
CCCN1C(=O)/C(=C\c2nc3ccccc3c(=O)[nH]2)c2ccccc21	0	0	21	66*	21	-6
Cc1ccc(O)c(C(=O)c2cc(C#N)c(=O)n(-c3nccs3)c2)c1	166*	0	-6	-7	-108	4
Clc1cc(NCc2cccs2)ccc1N1CCOCC1	-3	0	8	-6	-14	39*
COc1cccc(-c2nc(N3CCN(C)CC3)c3ccccc3n2)c1O	-3	1	27	51*	4	9
O=C(CSc1nc2ccccc2o1)N/N=C/c1ccc(O)c(O)c1	3	0	17	67*	-5	5
COc1cc(/C=C/C(=O)OCC(=O)N2c3ccccc3NC(=O)C2(C)C)cc(OC)c1OC	-1	0	9	76*	-5	6
CC(C)n1c(=O)c2ccccc2n1Cc1cn(-c2ccc(Cl)cc2)nn1	.	0	.	1	.	13
Cc1ccc(S(=O)(=O)N2CCCCCC2)cc1[N+](=O)[O-]	-1	4	.	-4	58*	-3
SMILES	CRFR2-BP ag	iPSC survival up	TAG inh	H9c2 protect	CRFR2-BP antag	SKN-1 block
c1ccc(-c2nc3ccccc3o2)nc1	-2	-3	-10	-12	-4	1
O=C(Nc1cccc(N=Cc2cc(Br)cc(Br)c2O)c1)c1ccco1	5	-1	.	51*	-12	1
COc1ccc(-c2cccc(-c3cc(=O)oc4ccc(C(C)(C)C)cc34)c2)cc1	4	-1	-33	-14	-9	8
CNc1c([N+](=O)[O-])cnn1-c1ccccn1	1	0	-6	4	5	16
CC(=O)N1CCC(C(=O)Nc2ccc(S(=O)(=O)NCCc3ccccc3)cc2)CC1	1	-1	.	5	-8	1
COc1ccc(O)c(/C=N/NC(=O)c2c(C)nnn2-c2nonc2N)c1	-1	-2	-12	55*	-9	2
CCc1sc(N(C(=O)Cc2ccccc2)c2ccccc2F)nc1-c1ccc(C)cc1	0	0	.	-8	-12	4
Fc1ccc(-c2cnn3c(-c4ccncc4)ccnc23)cc1	0	-2	19	-14	24	41*
c1ccc(-c2cccc(-c3ccccn3)n2)nc1	-3	-3	.	65*	22	-15
Cc1ccc(S(=O)(=O)c2nnn3c2nc(N2CCOCC2)c2ccccc23)c(C)c1	-1	-1	.	7	106*	13
COc1ccc(-c2[nH]ncc2CN2CCC(C(=O)N3CCOCC3)CC2)c(F)c1	8	0	-9	-8	-16	-5
N#CC1(NC(=O)COC(=O)Cn2[nH]c(=O)c3ccccc3c2=O)CCCCC1	0	0	4	74*	-4	2
O=c1[nH]nc(Cc2ccc([N+](=O)[O-])cc2)c2ccccc12	-1	-1	.	64*	-1	32*
O=S1(=O)CC(NCc2ccccc2)C(Nc2ccccc2)C1 (stereo unspecified)	1	4	.	3	14	4
N#CC(C#N)=C1C=C2C=C(N3CCCCCC3)CCC2CC1 (stereo unspecified)	216*	-1	.	-9	-170	-37
CCC12OC(=N)C(C#N)(C1C)C(C#N)(C#N)C(c1ccccc1)O2 (stereo unspecified)	5	-2	.	1	-7	18
O=[N+]([O-])c1ccc(N/N=C/c2sc(N3CCOCC3)nc2-c2ccccc2)c(S(=O)(=O)Nc2ccccc2Cl)c1	67*	-2	.	-15	-39	-5
COc1ccc2c3c(cccc13)N(C)N=C2C	8	1	3	-10	-9	41*
CCCc1nc2ccccc2c(C(=O)OC(C)C(=O)NCc2ccc3c(c2)OCO3)c1CC (stereo unspecified)	8	0	.	2	25	-4
CC(NC(=O)CN1CCN(S(=O)(=O)c2ccc(Br)cc2)CC1)c1ccccc1 (stereo unspecified)	0	0	-4	-6	-5	-2
c1ccc(-c2nnc(-c3ccccn3)nn2)nc1	1	-1	3	-11	-6	-7

Source: PubChem BioAssay (Sanford-Burnham Center for Chemical Genomics)
